# Laboratory results: ChEMBL document CHEMBL1201862, “PubChem BioAssay data set” (2004)
# Only a part of the results of these assays is listed, not drawn at random. Active and inactive are the calls of the source. The calls are words filed in the database; no cut-off is given here.
# Molecular target: Luciferin 4-monooxygenase (Photinus pyralis) (UniProt P08659)
# Sequence (P08659 whole entry): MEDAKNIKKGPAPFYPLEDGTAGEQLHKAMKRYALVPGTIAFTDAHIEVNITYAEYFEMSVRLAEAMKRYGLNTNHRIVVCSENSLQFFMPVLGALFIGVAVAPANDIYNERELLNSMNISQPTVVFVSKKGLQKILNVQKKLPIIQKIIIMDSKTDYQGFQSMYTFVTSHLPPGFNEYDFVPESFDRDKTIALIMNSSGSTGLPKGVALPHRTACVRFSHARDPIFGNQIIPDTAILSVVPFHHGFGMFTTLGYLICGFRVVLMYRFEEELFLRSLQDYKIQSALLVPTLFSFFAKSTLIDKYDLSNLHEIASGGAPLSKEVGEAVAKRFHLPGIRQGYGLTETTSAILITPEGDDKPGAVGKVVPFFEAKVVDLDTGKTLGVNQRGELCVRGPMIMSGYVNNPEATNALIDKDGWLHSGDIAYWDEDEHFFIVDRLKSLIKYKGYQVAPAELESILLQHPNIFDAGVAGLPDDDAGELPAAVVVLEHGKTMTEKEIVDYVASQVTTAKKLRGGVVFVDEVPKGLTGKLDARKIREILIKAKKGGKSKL
structure (smiles),measurement,value
CC(O)[C@@H]1NC(=O)[C@H](CCCCN)NC(=O)[C@@H](Cc2c[nH]c3ccccc23)NC(=O)[C@H](Cc2ccccc2)NC(=O)[C@@H](NC(=O)[C@H](N)Cc2ccccc2)CSSC[C@@H](C(=O)N[C@H](CO)[C@@H](C)O)NC1=O (stereo partly specified),Potency,inactive
